In the library only some 3% were active in any assay of this set; here they are far more common.
Peg3 prom inh = inhibitors of Peg3 promoter | HeLa PEG-Prom luciferase reporter, luminescence, overnight | inhibition, % at 20 µM | 1.7% of 360,000 active;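 active = inhibition of at least 50% at 20 µM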
EBV LMP1 NFkB = reduces LMP1-driven NF-kappaB luciferase signal; 0.69% of 350,000 active; inhibition, % at 12.5 µM; AID 504558; LMP1-induced NF-kappaB luciferase reporter cells, luminescence; in the data active = inhibition above about 41%; inconclusive = no clear call, values can overlap the other calls;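 note: 0% = neutral control wells and 100% = reference inhibitor control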
HIF-2a inh = inhibitors of HIF-2a; 786-0 RCC cells HIF-2a reporter, luciferase luminescence, overnight; inhibition, % at 18.8 µM; 0.72% of 360,000 active;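 active = inhibition of the luminescence signal of 40% or more relative to plate controls, in a single-dose primary screen at 18.75 µM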
KKLEB tox = CF airway cell cytotoxicity counter-screen. activity change (cytotoxicity), % at 5 µM. KKLEB CF airway cells viability, ATPlite luminescence, overnight; active compounds read low; cells stimulated with P. aeruginosa culture filtrate. 0.36% of 360,000 active;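 active = corrected activity change at or below -50% at 5 µM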
CF NFkB block = inhibitors of cystic fibrosis induced NF-kB; 0.86% of 360,000 active; inhibition, % at 5 µM; AID 588850; KKLEB NF-kB-GFP reporter, PAF-induced, GFP fluorescence overnight;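 active = at least 50% inhibition at 5 µM, scaled per plate between neutral and stimulator controls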;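 note: PAF is a Pseudomonas aeruginosa culture filtrate used as stimulus; plate controls were PAF-stimulated DMSO wells for no effect and unstimulated DMSO wells for full effect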
MITF TRPM1 inh = inhibitors of MITF-driven TRPM1 promoter in melanoma cells; AID 488899; inhibition, % at 12.5 µM; SK-MEL-5 TRPM1 promoter luciferase, 24 h; 0.83% of 330,000 active;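 active = mean inhibition across replicates of 60% or more, whatever share of single replicates reaches that level; inconclusive = some that reach 60%, reason not given; inactive = mean inhibition across replicates below 60%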
* = called active by the depositor; ? = inconclusive; · = not tested or not shown.

SMILES	Peg3 prom inh	EBV LMP1 NFkB	HIF-2a inh	KKLEB tox	CF NFkB block	MITF TRPM1 inh
COc1ccccc1N1CCN(Cc2cc(Br)c(O)c3ncccc23)CC1	20	17	12	-9	13	71*
O=C(NN=C(c1ccccc1)c1ccccn1)c1ccccc1	47	7	8	8	-21	67*
CC(=O)Nc1ccc2[nH]c3ccccc3c2c1	-52	8	-112	2	-6	-30
O=C1Nc2ccc(Br)cc2/C1=C/C(=O)c1ccccc1	98*	-1	23	9	18	75*
COc1cc2c(c(OC)c1OC)-c1ccc(SC)c(=O)cc1C(NC=O)CC2 (stereo not drawn)	-14	3	22	-32	48	64*
CCCS(=O)(=O)NC(=O)C1(C)CCCN(C(=O)c2cc(C)n(C(C)(C)C)n2)C1 (stereo not drawn)	-8	·	12	12	-7	·
Nc1nc(CCl)nc(N(c2ccccc2)c2ccccc2)n1	46	·	37	-73*	70*	·
Cc1ccc(S(=O)(=O)N2CCOCC2)cc1NC(=O)COc1ccc(C(=O)c2ccccc2)cc1	61*	-1	-11	-15	2	6
CC[C@H](C)[C@@H](CN[C@H](C)CNC)NCCC(c1ccccc1)c1ccccc1	98*	-53	-3	-11	20	90*
Cc1cccc(N2CCN(C(=S)c3ccc4c(c3)OCO4)CC2)c1	-5	11	-24	-12	9	1
CC(C)NC(=O)C1(C)CN(S(C)(=O)=O)CC(=O)N1Cc1ccc2c(c1)OCO2 (stereo not drawn)	·	·	8	·	·	·
Cc1ccc(NC(=O)CSc2nc3ccccc3c(=O)n2CCCN2CCCCC2)cc1C	55*	34	35	-16	16	70*
O=C(O)c1ccc(N/N=C/c2cc(Br)cs2)cc1	1	-1	23	6	3	11
Cc1ccc(S(=O)(=O)N2C[C@H]3n4c(=O)ccc(=O)n4C[C@H](OC(=O)NCC4CCCCC4)[C@@]3(O)C2)cc1	94*	4	11	-7	40	·
O=C(N/N=C/c1cccnc1)/C(=C\c1cccs1)NC(=O)c1ccccc1	20	2	9	0	2	-5
Oc1ccccc1C=NN=Cc1c(O)ccc2ccccc12	-98	93*	-95	6	-22	-29
O=C1C(C2=NC(c3ccccn3)C3C(=O)N(c4ccc(OC(F)(F)F)cc4)C(=O)C23)=C(O)c2ccccc21 (stereo not drawn)	43	-14	13	-20	17	75*
O=C(O)c1ccc(CNC(=O)C2CCN(S(=O)(=O)c3ccc4c(c3)OCCO4)CC2)cc1	0	0	9	-1	-6	·
O=C(Nc1ccc(OC(F)(F)F)cc1)Nc1cccc([N+](=O)[O-])c1	55*	9	-166	-65*	66*	53
C=CCCC(=O)N1C[C@H]2CON(C)[C@H]2C[C@H]1c1ccc(-n2ccnc2)cc1	5	·	6	5	-11	·
S=c1[nH]nc(-c2cccnc2)n1/N=C/c1ccccc1	13	3	19	5	-21	-9
CCC(Oc1ccccc1)C(=O)Nc1nnc(C)s1 (stereo not drawn)	12	3	3	4	-3	2
O=C(NCc1ccccc1)C1(CC2CC(c3ccccc3)=NO2)CCNCC1 (stereo not drawn)	-16	-8	-3	-8	-9	9
Cc1nc(SCC(=O)N2c3ccccc3NC(=O)CC2C)c2c(C)c(C)sc2n1 (stereo not drawn)	-6	-3	23	-11	4	20
CC(=O)NC12CC3CC(C1)CC(C(=O)Nc1ccc(C)c(S(=O)(=O)N4CCCCCC4)c1)(C3)C2	14	-5	22	7	3	18
SMILES	Peg3 prom inh	EBV LMP1 NFkB	HIF-2a inh	KKLEB tox	CF NFkB block	MITF TRPM1 inh
COc1ccc(OC)c(/C=C/c2ccc3cccc(O)c3n2)c1	83*	18	-95	5	-41	5
O=C(NCN1CCN(c2ccccc2F)CC1)c1ccccc1	25	-10	6	-1	8	10
O=C(NC1CC2CCCC(C1)N2Cc1ccccc1)C1CCCCC1 (stereo not drawn)	2	1	9	12	6	0
N/C(=N\OC(=O)c1cccc(F)c1)c1ccccn1	-14	23	5	-6	-18	-16
COC(=O)c1cccc(OCCCN2CCC(C(O)(c3ccccc3)c3ccccc3)CC2)c1	·	·	-26	·	·	·
Cc1ccc(C(=O)NCCN2C3=NC[C@@H](Cc4ccccc4)N3C[C@H]2Cc2ccc(O)cc2)cc1Br	79*	-4	6	5	-2	-13
CC1(C(=O)NCc2ccccc2Br)CCN1Cc1ccc(-c2ccccn2)cc1 (stereo not drawn)	8	·	5	4	9	·
COC(=O)[C@@]12C[C@@H](CC(=O)N3CCN(C(=O)C4CC4)CC3)C(=O)N(Cc3ccco3)C1=CCC(C)(C)C2	·	·	7	·	·	·
Cc1ccc(C)c(S(=O)(=O)N2CCN(Cc3ccc(O)c4ncccc34)CC2)c1	38	19	18	-13	-2	74*
O=[N+]([O-])c1c(NCCCO)cc(Sc2nc3ccccc3s2)c2nonc12	101*	2	35	13	-20	70*
CCOc1ccc(S(=O)(=O)N(C(=O)c2ccco2)c2cc3sc(=O)oc3c3ccccc23)cc1	20	5	7	-10	52*	8
Cc1ccc(NC(=O)c2nc[nH]c2C(=O)NCCCCCCNC(=O)c2[nH]cnc2C(=O)Nc2ccc(C)cc2)cc1	46	-37	1	4	4	5
CC[C@H](C)Cc1cn([C@@H](CCCCNC(=O)OC(C)(C)C)C(=O)NCCCCCCCCCCC(=O)N2CCN(C(=O)OC(C)(C)C)CC2)nn1	26	26	1	-7	0	68*
COc1ccc(Br)cc1CN1CCN(Cc2c[nH]c3ccccc23)CC1	52*	-37	16	-5	10	11
CCc1nc2ccc(C(=O)N3CCN(C(C)=O)CC3)cn2c1N(CC)C(=O)NCCc1ccccc1	-39	·	-51	6	-11	·
Cc1cccc(C)c1-n1nnnc1C1c2ccccc2C(=O)N1CCCn1ccnc1 (stereo not drawn)	·	·	-2	·	·	·
CCN(CC)C(=O)c1cccc(-c2csc(C(O)c3ccc(F)c(OC)c3)n2)c1 (stereo not drawn)	14	·	9	3	9	·
Oc1ccc(CN2CCCCC2)c2cccnc12	-2	-2	-1	-5	-18	33
COc1ccc(C[C@H]2CN3C(=NC[C@H]3Cc3ccccc3)N2CCNC(=O)c2ccc(C)c(Br)c2)cc1	95*	1	5	-9	33	58
COC(=O)[C@]12CCCCC=C1N(Cc1ccc3c(c1)OCO3)C(=O)[C@H](CC(=O)NCc1cccc3ccccc13)C2	·	·	13	·	·	·
COc1cc(C(=O)Oc2cc(N)n(S(=O)(=O)c3ccc(F)cc3)n2)cc(OC)c1OC	12	-2	7	-15	17	4
CCCNC(=O)C1(C)CCN(C(=O)/C=C/c2ccccc2)C1 (stereo not drawn)	-7	·	4	1	-9	·
C=CCN1C(=O)C(CC(=O)Nc2ccc(OCCC)cc2)N(CCCN2CCN(Cc3ccccc3)CC2)C1=S (stereo not drawn)	52*	-5	4	-21	5	1

Compound activity: PubChem BioAssay, several laboratories
